HSF1 activator = HSF-1 activators, primary screen, NIH3T3-HGL cells, MG132 stress, luminescence, single point; NIH3T3-HGL HSF-1 luciferase reporter, 8 h; 100% = twice DMSO control signal; activation, % at 9 µM; hit rate 1.7% among 300,000; AID 504408, 2011;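 active means mean replicate activation of at least 50% with a set share of replicates each reaching 50%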;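 further: 0% = median of the neutral control wells and 100% = twice that signal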
Vif imaging = HIV Vif self-association inhibitors, primary screen, imaging, HEK293T, single point | HEK293T cells, Vif self-association by quenched fluorescence, 24 h | inhibition, % at 7.49 µM | hit rate 0.35% among 340,000 | AID 602346, 2012; in the data active means inhibition above about 50%, passing the limit was not always enough
esBAF inh = Bmi1 luciferase reporter increase in mESCs, primary screen, esBAF inhibitor project, mouse ES cells, Bmi1 luciferase knock-in, single point | reporter increase, % at 12.5 µM | 24 h; 100% = twice the neutral-well signal | hit rate 2% among 350,000 | AID 602393, 2012; in the data active means activation above about 40%;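 further: 0% = median of the plate's neutral control wells and 100% = double that signal; a rise in the Bmi1 reporter signal indicates esBAF inhibition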
HSF1 inh = HSF1 inhibitors in luciferase reporter cells, primary screen, cell-based, NIH3T3, luminescence | NIH3T3-HGL HSE-luciferase, MG132-induced, luminescence 8 h; stronger effect = lower value | activity change, negative = inhibition, % at 7.5 µM (by protocol) | hit rate 0.77% among 300,000 | AID 2098, 2009;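 active means more than half of replicate wells show activity change below -50%, luminescence cut by over half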;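 further: luciferase reports HSF-1 transcriptional activity via heat shock element; 0% = median of DMSO wells and -100% = zero luminescence signal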
* marks the source's active call; other numbers are inactive results; i = inactive; ? = inconclusive; nt = no result shown. Only some compounds are listed: those with a hit (about 3.4% of all), similar ones and a draw of the others.

SMILES	HSF1 activator	Vif imaging	esBAF inh	HSF1 inh
COc1cc(C(=O)Nc2ccccc2NC(=O)c2cc(OC)c(OC)c(OC)c2)cc(OC)c1OC	-73	-14	-1	-69*
CC(=O)Nc1ccc(Cc2ccncc2)cc1	-76	nt	nt	-69*
Nc1ncnc2c1ncn2C1OC(C(=O)NC2CC2)C(O)C1O (stereo unspecified)	nt	160*	-2	nt
Cc1ccccc1-c1cc(-c2ccccc2O)n[nH]1	-9	nt	-29	9
C[C@@H]1CN([C@H](C)CO)C(=O)c2cccc(NC(=O)Nc3ccc4c(c3)OCO4)c2O[C@H]1CN(C)Cc1ccc2c(c1)OCO2	nt	nt	6	nt
O=C(NCC1CCCO1)c1ccc2[nH]c3c(c2c1)CCCC3 (stereo unspecified)	nt	-4	45*	nt
CCOc1ccc(C(=O)Nc2ccc3c(c2)OCCO3)cc1OC	18	-8	67*	5
Cc1ccc(-c2ccc(NC(=O)C3C4C=CC(C4)C3C(=O)O)cc2)o1 (stereo unspecified)	-24	1	59*	-10
Cc1cccc(C)c1NC(=O)C(C)N1CCCC1 (stereo unspecified)	75*	-6	-14	21
COc1ccc(C/C(=N\O)c2ccc(OC)cc2)cc1	53*	1	9	35
CCOC(=O)/C=C/c1ccc2oc3ccccc3c(=O)c2c1	11	-16	49*	14
O=C(N/N=C/c1ccc(Cl)cc1)c1ccc2c(c1)OCO2	55*	-6	63*	36
Cc1ccc(Nc2cc(C)nc(-c3ccccc3O)n2)cc1	32	-7	53*	18
Cc1cc2nc(-c3ccc(SCc4ccccn4)nc3)[nH]c2cc1C	24	-9	64*	19
Cc1ccc(/C=[N+](\[O-])c2ccccc2C)o1	7	3	0	3
O=C(Nc1nccs1)c1cc2c(s1)-c1ccccc1OC2	38	-20	103*	23
COc1ccc(C(=O)NNC(=O)Cc2ccc(Cl)cc2)cc1	7	-3	nt	0
C[C@@H]1CN([C@@H](C)CO)S(=O)(=O)c2ccc(-c3cncnc3)cc2O[C@H]1CN(C)Cc1cccnc1	nt	nt	-6	nt
Cc1ccc(OCC(=O)Nc2ccc(O)c(-c3nc4ccccc4o3)c2)cc1	-4	4	54*	-12
NC(N)=N/N=C/c1ccccc1	-2	3	nt	-7
COc1ccc(-c2cnc3c(c2)C(=O)N([C@@H](C)CO)C[C@H](C)[C@H](CN(C)C(=O)Cc2ccncc2)O3)cc1	nt	nt	-3	nt
COc1cccc(NC(=O)C[C@H]2CC[C@@H]3[C@H](COc4ccc(NC(=O)C5CC5)cc4C(=O)N3C)O2)c1	nt	nt	-4	nt
COc1ccc(-c2csc(N3CCSCC3)n2)cc1	-1	8	47*	7
O=C(O)CN1C(=O)/C(=C\c2cccc(OCc3ccccc3F)c2)SC1=S	58*	-5	10	20
COc1ccc(-c2cn3cc(C)ccc3n2)cc1Br	66*	nt	nt	42
SMILES	HSF1 activator	Vif imaging	esBAF inh	HSF1 inh
CC(C)(C)c1csc(N/N=C/c2cccnc2)n1	1	-6	34*	0
O=C(C[C@H]1CC[C@@H]2[C@H](COC[C@H](O)CN2C(=O)c2cccnc2)O1)Nc1ccc(-c2ccccc2)cc1	nt	nt	6	nt
COc1ccc(NC(=O)CSc2ccc3c4c(cccc24)C(=O)c2ccccc2-3)cc1	59*	i	20	12
CS(=O)(=O)N1[C@@H]2Cn3c(ccc(C4=CCCC4)c3=O)[C@H]1[C@@H](C(=O)N1CCCCC1)[C@@H]2CO	nt	nt	-4	nt
COc1ccc(Oc2nnnn2-c2ccccc2)cc1	3	-1	25	18
COc1ccc(NC(=O)Nc2ccc(Br)cn2)cc1OC	27	-7	17	1
CC(C)Cc1ccc(/C=C/C(=O)N2CCOCC2)cc1	50	7	52*	25
O=C(O)c1ccc(C(=O)C(=O)c2ccccc2)cc1	-15	-1	-6	2
O=C(COc1ccc2ccccc2c1)NNC(=O)Cc1ccccc1	-2	0	4	0
C[C@@H]1CN([C@H](C)CO)C(=O)Cc2cc(NC(=O)Nc3ccc(F)cc3)ccc2O[C@H]1CN(C)C(=O)NC1CCCCC1	nt	nt	-1	nt
C=CCOc1c(CNc2ccc(C(=O)O)cc2)cccc1OCC	17	2	44*	-1
O=C(N/N=C/c1ccncc1)c1ccc2c(c1)OCO2	2	-3	11	-15
C[C@@H]1CN([C@@H](C)CO)C(=O)c2cccc(NC(=O)c3ccncc3)c2O[C@H]1CN(C)C(=O)Nc1ccc(C(F)(F)F)cc1	nt	nt	-3	nt
Cc1cccc(NC(=O)CSc2nc3ccccc3o2)c1	17	-3	47*	10
O=C(Nc1nc(-c2cccnc2)cs1)c1cccc([N+](=O)[O-])c1	-3	-2	?	5
CC(=O)c1c(C)oc2ccc(NS(=O)(=O)c3ccc(C)cc3)cc12	15	2	7	10
Cc1csc(N/N=C/c2c(F)cccc2Cl)n1	8	0	45*	-2
OCCN(/C=N/c1nc(-c2ccc(Br)cc2)cs1)CCO	31	-3	41*	10
COc1ccc(-c2ccc3c(c2)[C@H]2[C@H](CCN2C(=O)Cc2ccccc2)[C@H](CO)N3C)cc1	nt	nt	1	nt
Cc1cccc(C(=O)NC2CCN(C(=O)Nc3ccc(F)cc3)CC2)c1	-63	-10	-1	-54*
COc1cccc(-c2nnc(N)o2)c1	13	-2	17	-3
Cc1ccc(S(=O)(=O)Nc2ccc3c(c2)CC(=O)N([C@H](C)CO)C[C@H](C)[C@@H](CN(C)CC2CC2)O3)cc1	nt	nt	-4	nt
COc1cccc(C(C)(O)c2nc(-c3ccc4ccccc4c3)cs2)c1 (stereo unspecified)	nt	-1	16	nt
CC1CCc2c(sc(NC(=O)CSc3nnc(-c4ccccc4)o3)c2C#N)C1 (stereo unspecified)	53*	-6	nt	25
O=C(Cc1ccccc1)Nc1nccs1	-2	-3	3	2
O=C(COC(=O)c1ccccc1C(=O)OCC(=O)NCCc1c[nH]c2ccccc12)NCCc1c[nH]c2ccccc12	9	-8	3	18
C[C@@H]1CN([C@H](C)CO)C(=O)Cc2cc(NC(=O)Cc3ccccc3)ccc2O[C@@H]1CN(C)S(=O)(=O)c1ccccc1	nt	nt	2	nt
CC(C)CCNC(=O)C1CCCN1C(=O)NC1CCCCC1 (stereo unspecified)	-76	4	-5	-72*
C[C@@H]1CN([C@@H](C)CO)C(=O)c2cccc(NC(=O)c3ccc(-c4nccs4)cc3)c2O[C@H]1CN(C)C(=O)Nc1ccc2c(c1)OCO2	nt	nt	0	nt
